# Compounds with a hit are over-represented: about 0.55% of the library has one in this group of screens.
# S-ASM inh: blocks human secretory acid sphingomyelinase; P17405; placental ASM, HMU-PC fluorogenic substrate, 60 min; Potency, µM (top dose mostly 57.5 µM), without a hit: at the highest dose activity change, negative = inhibition, usual class: inhibitors; 340,000 compounds, 0.006% hits; AID 504937
#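 HMU-PC0 cleavage (9 uM final) by human placental ASM, 60 min at 37 °C following 10 min compound exposure at RT; stopped at pH 10, fluorescence Ex 386/Em 447 nm.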
# ERG-DNA inh: blocks human ERG Ets domain binding to DNA. fluorescence polarization, His-ERG Ets domain / labelled DNA. 370,000 compounds, 0.028% hits. P11308. Potency, µM (highest dose often 76.9 µM), inactives show at the top dose FP activity, negative = inhibition, usual class: inhibitors; active = well fitted inhibition curve with a large enough effect in the polarisation, with a control signal flat; inconclusive = small, poorly fitted or top-dose-only effect, or effect the other way, or a change in a side signal; inactive = no such curve, though single readings can be large or run the other way; the % refers to the polarisation;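 note: polarization taken with two DNA probes labelled with fluorescein and Texas red; % of control where 0% means no effect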
# Target sequence (P11308 whole entry, looked up, the tested form may be a part): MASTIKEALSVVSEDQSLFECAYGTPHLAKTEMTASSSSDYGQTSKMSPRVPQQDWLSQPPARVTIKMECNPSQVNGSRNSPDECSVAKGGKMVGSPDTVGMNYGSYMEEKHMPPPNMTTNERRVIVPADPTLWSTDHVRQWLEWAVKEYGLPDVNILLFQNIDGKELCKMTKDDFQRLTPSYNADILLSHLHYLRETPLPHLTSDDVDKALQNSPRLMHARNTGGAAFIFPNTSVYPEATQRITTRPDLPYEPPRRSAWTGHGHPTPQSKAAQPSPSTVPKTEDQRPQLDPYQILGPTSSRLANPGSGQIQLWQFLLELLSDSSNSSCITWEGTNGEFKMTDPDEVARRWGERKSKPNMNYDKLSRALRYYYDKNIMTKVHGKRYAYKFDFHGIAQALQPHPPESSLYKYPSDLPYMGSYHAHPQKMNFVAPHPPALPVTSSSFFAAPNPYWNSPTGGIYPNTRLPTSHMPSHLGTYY
#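 His-tagged ERG Ets domain (1 uM in the protein solution; 300mM KCl, 50mM Tris-HCl, 1mM EDTA, 1mM DTT, pH 7.5) received compound, then a probe mix of 5 nM fluorescein-DNA and 100nM Texas-615-DNA. Fluorescence polarization was read for both dyes.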
# KAT2A inh: blocks human GCN5L2 histone acetyltransferase; Q92830; GCN5L2 HAT assay, ThioGlo1 CoA-SH fluorescence; Potency, µM (titrated, usually from 58.9 µM), for inactives: at the top dose activity change, negative = inhibition, hits mostly inhibitors; 390,000 compounds, 0.21% hits; AID 504327; note: % is set by controls: 0 for no effect and ±100 for the full control effect
#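 Titration-based screen in which CoA formation is detected via maleimide probe ThioGlo1 (50uM) turning fluorescent on thiol reaction; substrates H3(1-25) 75uM and acetyl-CoA 70uM, GCN5L2 20nM, 20 min incubation at room temperature.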
# A-T KAP1 phos: potential ataxia-telangiectasia treatment; F2112 A-T fibroblasts, KAP-1 phosphorylation AlphaLISA; neocarzinostatin DNA damage 30 min before lysis; Potency, µM (series often up to 57.5 µM), without a hit: at the highest dose activation, hits mostly activators; 320,000 compounds, 0.19% hits; AID 485349; note: % of control where 0% means no effect; nearly all actives have a fitted effect of over 45% in size
#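 hTERT-immortalized A-T patient fibroblasts (F2112), 500 cells/well in OPTI-MEM, 1% FBS, got compounds for 60 min, then NCS for 30 min at 37C. Lysates were then assayed for phospho-KAP-1 by AlphaLISA (anti-pKAP1 donor, anti-KAP1 acceptor beads), 6 hr at 25C.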
# p53 reactivator: re-activators of mutant p53; Potency, µM (titrated, usually from 92.2 µM), inactives show top-dose activity change, positive = activation, most hits filed as activators; AID 504706; H1299 p53-A138V BP100-luciferase reporter, luminescence, 24 h; 320,000 compounds, 0.063% hits; note: % of control where 0% means no effect; nearly all actives have a fitted effect of over 45% in size
#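 H1299 (p53-null), stable ts p53-A138V + BP100-Luc; 1000 cells/well, Opti-MEM/10% FBS; cpd 4 pt, 1:5; 24 h, 37 deg C, 5% CO2; detection reagent 10 min RT; luminescence.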
# Tb PFK inh: blocks T. brucei phosphofructokinase; Potency, µM (titrated, usually from 57.5 µM), inactives show at the top dose activity, negative = inhibition, actives largely listed as inhibitors; T. brucei PFK, ADP-Glo luminescence; 330,000 compounds, 0.17% hits; O15648; AID 485367;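 note: 0% = uninhibited 1x PFK enzyme wells and -100% = no-enzyme wells; nearly all actives have a fitted effect of over 60% in size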
#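 Luminescent ADP detection (ADP-Glo, two-step: ATP depletion then ADP-to-ATP conversion for luciferase) reported PFK activity after 45 min room-temperature reaction of 1.25 nM enzyme with 0.5 mM F6P and 0.1 mM ATP at pH 8.0.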
# * hit, by the source's call; i = inactive; ? = inconclusive; / = no result given; [ ] = another dose, or the depositor's remark. Unless noted, calls come from the whole dose curve; as a rule, active = well fitted curve in the direction sought with a large enough effect; inconclusive = small, poorly fitted or top-dose-only effect, or another doubt; inactive = no such curve, though single readings can be large; an effect the other way counts as inactive or inconclusive. Potency is the fitted concentration of half-maximal effect.
SMILES,S-ASM inh,ERG-DNA inh,KAT2A inh,A-T KAP1 phos,p53 reactivator,Tb PFK inh
O=C(CC1N=C2c3ccccc3N=C(SCC(=O)Nc3ccc(F)cc3)N2C1=O)NCc1ccco1 (stereo unspecified),/,7.8%,-8.2%,/,/,/
CC(C)c1ccc(NC(=O)C(c2ccccc2)N2CC(=O)Nc3ccccc32)cc1 (stereo unspecified),-0.7%,-2.0%,-0.8%,35.5µM*,29.5%,0.0%
Cc1ccccc1-c1nn[nH]n1,1.0%,-5.2%,0.0%,/,-1.2%,2.6%
N/C(=N\OC(=O)c1ccc2ccccc2c1)c1ccccc1Cl,-1.0%,-9.4%,-19.3%,9.1%,20µM*,0.2%
Cc1ccccc1S(=O)Cc1ccc(C(=O)NCc2ccccc2Cl)o1 (stereo unspecified),/,-3.1%,0.4%,/,/,/
Cc1ccc(CNC(=O)C(=O)Nc2c3c(nn2-c2ccc(F)cc2)CSC3)cc1,/,8.5%,-6.8%,/,/,/
COC(=O)N1C(=O)[C@@](CC(C)C)(c2ccccc2)N1C(=O)OC,/,/,3.0%,35.5µM*,/,3.6%
CS(=O)(=O)C1=NSC2=NC(=O)/C(=C\c3ccc(OS(=O)(=O)c4ccccc4)cc3)C(=N)N21,4.3%,2.5%,?,16.1%,21.7%,0.7%
C=C(C)n1c(=O)n(Cc2ccccc2C)c2ccccc21,-0.5%,-2.2%,-2.7%,11.2µM*,-5.1%,5.3%
Cc1ccc2c(CN(C)Cc3ccccc3)cc(=O)oc2c1C,-4.4%,35.5µM*,-0.3%,13.7%,?,6.7%
O=[N+]([O-])c1ccc(C=Nc2ccc(Cl)c([N+](=O)[O-])c2)s1,/,/,-10.3%,1.3%,-12.1%,23.9µM*
CCC(=O)O[C@H]1C(O[C@@H]2C(C)[C@H](O[C@H]3C[C@@](C)(OC)C(O)C(C)O3)C(C)C(=O)OC(CC)[C@@](C)(O)C(O)[C@H](C)C(=O)C(C)C[C@]2(C)O)OC(C)CC1N(C)C (stereo partly specified),/,/,7.08µM*,/,/,/
Nc1c(S(=O)(=O)O)cc(Nc2ccc(Nc3nc(Cl)nc(Nc4ccc(S(=O)(=O)O)cc4)n3)c(S(=O)(=O)O)c2)c2c1C(=O)c1ccccc1C2=O,/,/,20µM*,/,/,/
CCCCCCCCCCCCCCCC(=O)OC[C@H](COP(=O)([O-])OCC[N+](C)(C)C)OC(=O)CCCCCCCCCCCCCCC,/,/,2.2%,-13.0%,8.4%,-9.5%
COc1ccc(NC(=O)C2=C(C)Nc3nc(SCc4ccccc4)nn3C2c2cc(OC)ccc2OC)cc1 (stereo unspecified),/,2.1%,-0.4%,/,/,/
Cc1cc(C(c2nnnn2Cc2ccccc2)N2CCOCC2)c(C)n1-c1ccc2c(c1)OCO2 (stereo unspecified),-0.3%,/,-5.7%,0.2%,31.6µM*,2.8%
CCCN(CCC)CCNC(=O)C1CCCN(S(=O)(=O)c2cccc3nsnc23)C1 (stereo unspecified),/,4.5%,-2.2%,/,/,/
CCC(=O)OCCNc1cc(SCCC(=O)OC)c2nonc2c1[N+](=O)[O-],-9.8%,-9.1%,-1.3%,-5.0%,-30.3%,-5.9%
COc1ccc(C2NC(=S)N3C(c4ccc(OC)cc4)NC(=S)N23)cc1 (stereo unspecified),7.6%,-1.8%,-19.3%,-0.3%,1.1%,3.6%
CCOC(=O)C1CCCN(C(=O)c2cc(-c3ccncc3)nc3ccccc23)C1 (stereo unspecified),/,7.9%,3.3%,8.9%,-9.0%,-4.8%
CC[n+]1ccc(/C=C/c2ccc(N(C)C)cc2)c2ccccc21,?,135.1%,-4.0%,-11.3%,-6.8%,-27.9%
Cc1cc(C)cc(NC(=O)Cc2ccc(NC3=NC4CS(=O)(=O)CC4S3)cc2)c1 (stereo unspecified),-0.2%,89.1%,?,15.4%,12.6%,2.4%
CCN(C(=O)CSc1nnc(C(C)N(C)C)n1-c1ccc(F)cc1)C1CCS(=O)(=O)C1 (stereo unspecified),8.2%,1.4%,-12.9%,-9.0%,6.1%,-2.5%
N#Cc1ccc(C(=O)NC2CCCCCCC2)cc1,-2.5%[11.5 µM],-7.7%,-0.4%,-4.8%,35.5µM*,0.3%
Cc1cc(C)cc(N=c2c([N+](=O)[O-])nn(-c3ccc(Cl)cc3)n2O)c1,-10.0%,-11.8%,-5.6%,1.4%,1.6%,6.2%
SMILES,S-ASM inh,ERG-DNA inh,KAT2A inh,A-T KAP1 phos,p53 reactivator,Tb PFK inh
Cc1nn(-c2nc3ccccc3s2)c(C)c1Oc1ccccc1O,1.6%,6.3%,-4.8%,6.8%,12.6µM*,-5.3%
CC(=O)Nc1ccc(NC(=O)c2ccc(-n3c(C)ccc3C)cc2)cc1,-2.1%,-0.6%,-5.6%,-4.7%,25.1µM*,-1.6%
CC(=O)N1c2ccccc2[C@@H](C)[C@@H]1C,4.4%,16.5%,-2.9%,0.1%,-4.2%,9.4%
CCCN1CNC(=S)N(c2ccccc2OC)C1,0.1%,-0.7%,20.2%,-2.5%,3.4%,-1.8%
COc1ccc(-c2nc(C)c(CCNC(=O)c3ccc(F)c(F)c3)s2)cc1,/,-2.6%,-7.1%,/,/,/
CCOC(=O)C1CCCN(Cc2cn3c(-c4ccc(Br)cc4)nnc3s2)C1 (stereo unspecified),/,2.9%,-5.4%,/,/,/
COc1ccc(S(=O)(=O)NCC(c2ccco2)N2CCOCC2)cc1OC (stereo unspecified),/,4.5%,-0.1%,/,/,/
COc1ccccc1NS(=O)(=O)c1cc(N=N/C(C(=O)Nc2ccc(Cl)cc2)=C(/C)O)ccc1C,?,0.1%,-3.7%,-4.3%,-8.4%,-9.9%
C=C1c2c(Cl)ccc(O)c2C(O)=C2C(=O)[C@]3(O)C(O)=C(C(N)=O)C(=O)C(N(C)C)C3C(O)C12 (stereo partly specified),/,/,25.1µM*,/,/,/
Cc1ccc(-n2ncc3ccccc3c2=O)cc1Cl,1.3%,-3.0%,-6.8%,7.6%,6.2%,3.1%
O=C(NCCCNC(=O)c1c(F)cccc1F)c1c(F)cccc1F,4.2%,-4.3%,-4.9%,-9.1%,3.8%,10.2%
O=C(Nc1c(C(=O)Nc2ccccc2F)oc2ccccc12)c1cc2ccccc2o1,/,-1.7%,0.4%,/,/,/
N[C@](CC1c2ccccc2Oc2ccccc21)(C(=O)O)[C@@H]1C[C@@H]1C(=O)O,/,/,-5.1%,/,/,/
CCOC(=O)CSc1n[nH]c(=S)s1,0.6%,-5.8%,25.1µM*,1.4%,-0.6%,-8.4%
O=C(Nc1ccc(Cl)c(Cl)c1)Oc1ccc(NC(=O)c2ccco2)cc1,-21.0%,-11.5%,-17.9%,-3.0%,9.2%,13.5µM*
CC1(C)C(/C=C/C=C/C=C/C=C2\N(CCCCS(=O)(=O)O)c3ccc4ccccc4c3C2(C)C)=[N+](CCCCS(=O)(=O)[O-])c2ccc3ccccc3c21,-4.3%,-1.4%,10µM*,/,/,/
COc1ccc2nc3c(cc2c1)c(NC(=O)C1CCCO1)nn3CC(C)C (stereo unspecified),i,-2.8%,-16.0%,35.5µM*,?,-3.5%
Cc1c(C(=O)Nc2ccc(F)cc2F)sc2nc3n(c(=O)c12)N=C(c1ccccc1)CS3,/,-1.2%,-6.0%,/,/,/
COc1cccc(NC(=O)CSCn2nnc3c(=O)[nH]c(Cc4ccc(F)cc4)nc32)c1,/,-8.5%,-3.0%,/,/,/

# High-throughput results deposited in PubChem by National Center for Advancing Translational Sciences (NCATS).
